Data as given in PubChem BioAssay (NCATS).
Records with an inconclusive call do not appear. A number with no mark means an inactive call. The source made the active and inactive calls. Calls come from the whole dose curve; as a rule, active = well fitted curve in the direction sought with a large enough effect; inconclusive = small, poorly fitted or top-dose-only effect, or another doubt; inactive = no such curve, though single readings can be large; an effect the other way counts as inactive or inconclusive.

Columns and labels:
[1] = Primary redox qHTS assay for identification of artifact compounds. (AID 1845223)
Method in brief: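 Redox-cycling detection via DTT (250 uM final) oxidation coupled to Amplex Red (25 uM)/HRP (250 mU/mL) in HBSS. 15 min preincubation plus 30 min after DTT, room temperature. Ex/Em 525/598 nm; 4-parameter Hill fit against DMSO and 10 uM DA3003.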

[2] = Quantitative High-Throughput drug screen in 47 multiple myeloma cell lines against the NCATS MIPE library collection: EJM_DSMZ cell viability assay (AID 1918926; note: nearly all actives have a fitted effect of over 30% in size; note: potency is the fitted concentration of half-maximal effect)
Method in brief: (§1)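 Relative luminescence from CellTiter-Glo served as the viability signal, referenced to DMSO-treated (100%) and cell-free medium (0%) controls. Treatment lasted 48 hours at 37C with 500 cells per well.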

[3] = Quantitative High-Throughput drug screen in 47 multiple myeloma cell lines against the NCATS MIPE library collection: AMO1_DSMZ cell viability assay (AID 1918927; note: nearly all actives have a fitted effect of over 30% in size; note: potency is the fitted concentration of half-maximal effect)
Method in brief: as §1

[4] = Quantitative High-Throughput drug screen in 47 multiple myeloma cell lines against the NCATS MIPE library collection: ARP1_JJKsccF8 cell viability assay (AID 1918928; note: nearly all actives have a fitted effect of over 40% in size; note: potency is the fitted concentration of half-maximal effect)
Method in brief: (§2)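 Cell viability inhibition in this qHTS is measured via ATP content (CellTiter-Glo) after 48 h drug exposure at 37 °C. Wells hold 500 cells; DMSO-treated wells define 100% and medium-only wells 0%.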

[5] = Quantitative High-Throughput drug screen in 47 multiple myeloma cell lines against the NCATS MIPE library collection: KMM1_JCRB cell viability assay (AID 1918960); note: nearly all actives have a fitted effect of over 30% in size; note: potency is the fitted concentration of half-maximal effect
Method in brief: as §2

[6] = Quantitative High-Throughput drug screen in 47 multiple myeloma cell lines against the NCATS MIPE library collection: Karpas417_ECACC cell viability assay (AID 1918961); settings: Karpas417 myeloma viability, CellTiter-Glo ATP luminescence, 48 h; viability (% of DMSO): at 45.8 µM (top of the series); note: potency is the fitted concentration of half-maximal effect
Method in brief: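 Inhibition of cell viability is measured here. Each line was plated at 500 cells per well, treated with MIPE 4.0 drugs, kept 48 hours at 37C, then assayed for ATP content by CellTiter-Glo luminescence.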

[7] = Quantitative High-Throughput drug screen in 47 multiple myeloma cell lines against the NCATS MIPE library collection: Delta47_JCRB cell viability assay (AID 1918925; note: nearly all actives have a fitted effect of over 45% in size; note: potency is the fitted concentration of half-maximal effect)
Method in brief: as §1

[8] = Quantitative High-Throughput drug screen in 47 multiple myeloma cell lines against the NCATS MIPE library collection: ARD_JJKsccE7 cell viability assay (AID 1918929; note: potency is the fitted concentration of half-maximal effect)
Method in brief: as §1

[9] = Quantitative High-Throughput drug screen in 47 multiple myeloma cell lines against the NCATS MIPE library collection: Karpas620_DSMZ cell viability assay (AID 1918959); note: nearly all actives have a fitted effect of over 30% in size; note: potency is the fitted concentration of half-maximal effect
Method in brief: (§3)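 Approved and investigational drugs from MIPE 4.0 were added by pin tool to 500 cells per well. After 48 hours at 37C, ATP-based CellTiter-Glo luminescence indicated remaining viability.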

[10] = Quantitative High-Throughput drug screen in 47 multiple myeloma cell lines against the NCATS MIPE library collection: FR4_PLB cell viability assay (AID 1918924; note: nearly all actives have a fitted effect of over 35% in size; note: potency is the fitted concentration of half-maximal effect)
Method in brief: as §3

SMILES | Potency [1] | Potency [2] | Potency [3] | Potency [4] | Potency [5] | Potency [6] | Potency [7] | Potency [8] | Potency [9] | Potency [10]
O=C(Nc1nc2cccc(-c3ccc(CN4CCS(=O)(=O)CC4)cc3)n2n1)C1CC1 | inactive | 18700 nM (active) | 5900 nM (active) | 20900 nM (active) | 8330 nM (active) | 1660 nM (active) | – | – | – | –
OCc1ccc(-c2ccc(-c3ccc(CO)s3)o2)s1 | inactive | 11800 nM (active) | – | 18700 nM (active) | inactive | – | 20900 nM (active) | inactive | inactive | –
CCNC(=O)Nc1ccc2ncc(Nc3ccc(C)cc3)nc2n1 | inactive | – | 2350 nM (active) | – | 2640 nM (active) | 59 nM (active) | 3320 nM (active) | 3720 nM (active) | 1870 nM (active) | –
CC(C)Nc1cc(C(F)(F)F)cc2nc(NC(=O)c3cccnc3)nn12 | inactive | 14800 nM (active) | – | – | inactive | – | – | inactive | inactive | –
C=CC(=O)Nc1cccc(Oc2nc(Nc3ccc(N4CCN(C)CC4)cc3OC)ncc2Cl)c1 | inactive | – | – | – | – | inactive | 29.6 nM (active) | – | – | –
O=C(O)CCCc1c[nH]c2ccccc12 | inactive | – | – | – | inactive | – | inactive | inactive | inactive | –
COC(=O)Nc1ccc(-c2nc(N3CCOCC3)c3cnn(C4CCN(Cc5cccnc5)CC4)c3n2)cc1 | inactive | 1480 nM (active) | inactive | 74.3 nM (active) | – | – | 93.5 nM (active) | – | inactive | –
C[C@]1(CO)CN(c2cc(C(=O)Nc3ccc4c(c3)-c3c(c(C(N)=O)nn3-c3ccc(F)cc3)CC4)c(Cl)cn2)C[C@@]1(C)CO | inactive | – | – | – | 209 nM (active) | 2640 nM (active) | 9350 nM (active) | – | 1660 nM (active) | –
Cc1cc(N2CCOCC2)cc2[nH]c(-c3c(NC[C@@H](O)c4cccc(Cl)c4)cc[nH]c3=O)nc12 | inactive | 235 nM (active) | 526 nM (active) | 5260 nM (active) | 52.6 nM (active) | – | 66.2 nM (active) | – | 418 nM (active) | –
NC(=O)c1c(OCc2c(F)cc(Br)cc2F)nsc1NC(=O)NCCCCN1CCCC1 | inactive | 20900 nM (active) | – | – | inactive | inactive | 7430 nM (active) | inactive | inactive | –
CN(C)CC(C)(C)CNc1nn2c(-c3ccccc3)nnc2cc1C1CCC1 | inactive | – | 2960 nM (active) | – | – | – | 13200 nM (active) | inactive | 14800 nM (active) | –
NC1(Cc2ccc(Cl)cc2)CCN(c2ncnc3[nH]ccc23)CC1 | inactive | – | 2090 nM (active) | 2960 nM (active) | 3720 nM (active) | – | 935 nM (active) | 935 nM (active) | – | –
Nc1cccc(-c2cc3c(Oc4cccc(O)c4)ncnc3[nH]2)c1 | inactive | 16600 nM (active) | – | 20900 nM (active) | – | – | – | inactive | inactive | –
COc1cc(C)c(Sc2cnc(NC(=O)c3ccc(CNC(C)C(C)C)cc3)s2)cc1C(=O)N1CCN(C(C)=O)CC1 (stereo unspecified) | inactive | 16600 nM (active) | inactive | 16600 nM (active) | inactive | – | 2350 nM (active) | – | inactive | –
Nc1nccc(Oc2ccc(NC(=O)c3c[nH]cc(-c4ccc(F)cc4)c3=O)cc2F)c1Cl | inactive | – | 2350 nM (active) | 14800 nM (active) | 2960 nM (active) | – | 16600 nM (active) | 6620 nM (active) | – | –
COc1ccc(C(=O)CC2(O)C(=O)Nc3c(Cl)ccc(Cl)c32)cc1 (stereo unspecified) | inactive | 3320 nM (active) | 526 nM (active) | 3720 nM (active) | 1180 nM (active) | – | 3720 nM (active) | 1320 nM (active) | – | –
Clc1ccc2ncc(-c3cccc(NC4CNC4)n3)n2c1 | inactive | 18700 nM (active) | 4690 nM (active) | 23500 nM (active) | 2350 nM (active) | inactive | – | – | inactive | –
Cc1cn2cc(C(=O)N(C)CCO)cc(N[C@@H]3CCOc4cccc(C)c43)c2n1 | inactive | – | inactive | inactive | inactive | – | inactive | – | inactive | –
CC(C)(C)c1cc(NC(=O)Nc2ccc(-c3cn4c(n3)sc3cc(OCCN5CCOCC5)ccc34)cc2)no1 | inactive | 18700 nM (active) | – | – | – | – | – | – | inactive | –

SMILES | Potency [1] | Potency [2] | Potency [3] | Potency [4] | Potency [5] | Potency [6] | Potency [7] | Potency [8] | Potency [9] | Potency [10]
CC(C)c1cc(-c2n[nH]c(=O)n2-c2ccc3c(ccn3C)c2)c(O)cc1O | inactive | – | 29.6 nM (active) | 29.6 nM (active) | 37.2 nM (active) | 16.6 nM (active) | 33.2 nM (active) | 16.6 nM (active) | 29.6 nM (active) | –
CN1CCN(c2cc(C(=O)Nc3ccc4c(c3)-c3c(c(C(N)=O)nn3-c3ccc(F)cc3)CC4)c(Cl)cn2)CC1 | – | 833 nM (active) | 7430 nM (active) | – | 20900 nM (active) | – | 935 nM (active) | 16600 nM (active) | 23500 nM (active) | 16600 nM (active)
C1=CCOCc2cc(ccc2OCCN2CCCC2)Nc2nccc(n2)-c2cccc(c2)OCC1 | – | 2640 nM (active) | 3320 nM (active) | 1660 nM (active) | 1870 nM (active) | 1660 nM (active) | 2350 nM (active) | 1870 nM (active) | 2090 nM (active) | 3320 nM (active)
O=C(CCCCCCNC(=O)c1cnc(N(c2ccccc2)c2ccccc2)nc1)NO | – | 13200 nM (active) | 4690 nM (active) | 2960 nM (active) | 4180 nM (active) | 590 nM (active) | 3320 nM (active) | 4690 nM (active) | 5900 nM (active) | 2960 nM (active)
CC(C)(C)OC(=O)Nc1ccc(-c2cc(C(=O)NCCCCCCC(=O)NO)no2)cc1 | – | 3720 nM (active) | 590 nM (active) | 743 nM (active) | – | – | 833 nM (active) | 935 nM (active) | 2350 nM (active) | 1320 nM (active)
Nc1ccn([C@@H]2CS[C@H](CO)O2)c(=O)n1 | – | inactive | inactive | inactive | inactive | – | 42900 nM (active) | inactive | inactive | inactive
C[C@@H](Oc1cc(-n2cnc3ccc(CN4CCN(C)CC4)cc32)sc1C(N)=O)c1ccccc1C(F)(F)F | – | 23500 nM (active) | 74.3 nM (active) | 105 nM (active) | 33.2 nM (active) | – | 41.8 nM (active) | 26.4 nM (active) | – | 33.2 nM (active)
c1cc(-c2cnn3cc(-c4ccc(OCCN5CCCCC5)cc4)cnc23)ccn1 | – | 16600 nM (active) | – | 16600 nM (active) | inactive | – | 2090 nM (active) | inactive | inactive | 11800 nM (active)
CC[C@H]1CN2CCc3cc(OC)c(OC)cc3[C@H]2C[C@@H]1C[C@@H]1NCCc2cc(OC)c(OC)cc21 | – | 187 nM (active) | 235 nM (active) | 187 nM (active) | 187 nM (active) | – | 166 nM (active) | 296 nM (active) | 235 nM (active) | 372 nM (active)
O=C(NC1CCNCC1)c1[nH]ncc1NC(=O)c1c(Cl)cccc1Cl | – | 105 nM (active) | 1180 nM (active) | 372 nM (active) | 590 nM (active) | 187 nM (active) | 372 nM (active) | 743 nM (active) | 935 nM (active) | 83.3 nM (active)
COc1ccc(C=Cc2cc(OC)c(OC)c(OC)c2)cc1O | – | inactive | inactive | inactive | inactive | – | inactive | inactive | inactive | inactive
COc1cc2c(Oc3ccc(-c4cnc(Nc5ccc(F)cc5)n(C)c4=O)cc3F)ccnc2cc1OCCCN1CCOCC1 | – | 18700 nM (active) | 2350 nM (active) | 8330 nM (active) | 1870 nM (active) | – | 935 nM (active) | – | 2960 nM (active) | 14800 nM (active)
CN1CC[C@@H](c2c(O)cc(O)c3c(=O)cc(-c4ccccc4Cl)oc23)[C@@H](O)C1 | – | 74.3 nM (active) | 26.4 nM (active) | 83.3 nM (active) | 59 nM (active) | 18.7 nM (active) | 66.2 nM (active) | 46.9 nM (active) | 93.5 nM (active) | 33.2 nM (active)
O=c1[nH]nc(Sc2ncc([N+](=O)[O-])s2)n1-c1ccc2c(c1)OCCO2 | – | 2960 nM (active) | 6620 nM (active) | 2960 nM (active) | 5900 nM (active) | – | 2350 nM (active) | 7430 nM (active) | 2640 nM (active) | 7430 nM (active)
CN(c1ncccc1CNc1nc(Nc2ccc3c(c2)CC(=O)N3)ncc1C(F)(F)F)S(C)(=O)=O | – | 8330 nM (active) | 3320 nM (active) | 9350 nM (active) | 3320 nM (active) | 1870 nM (active) | 3720 nM (active) | 2640 nM (active) | 1480 nM (active) | 5900 nM (active)
CC=C1NC(=O)[C@H]2CSSCCC=C[C@H](CC(=O)N[C@H](C(C)C)C(=O)N2)OC(=O)[C@H](C(C)C)NC1=O | – | 29.6 nM (active) | 14.8 nM (active) | 26.4 nM (active) | 7.4 nM (active) | – | 16.6 nM (active) | 11.8 nM (active) | 26.4 nM (active) | 10.5 nM (active)
CCCCc1nc2cc(C=CC(=O)NO)ccc2n1CCN(CC)CC | – | 1320 nM (active) | – | 148 nM (active) | – | – | 469 nM (active) | – | – | 83.3 nM (active)
C=CC(=O)Nc1cc2c(Nc3ccc(F)c(Cl)c3)ncnc2cc1C#CC(C)(C)N1CCN(C)CC1 | – | 2090 nM (active) | 662 nM (active) | 5900 nM (active) | 1480 nM (active) | 590 nM (active) | 469 nM (active) | 1050 nM (active) | 590 nM (active) | 3720 nM (active)
